Reference: the supplement of paper PMC9023506
Where a name gives a salt, the structure may show the parent alone.

Tested on: Danio rerio larvae (5 dpf)
Test: optomotor response to red moving lines, difference vs DMSO (percentage points (treated minus DMSO)); higher = more of the behaviour than the DMSO vehicle control
Settings: 10 µM; exposure time: 3 h pre-incubation + 3 h imaging
Procedure: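 5-dpf wild-type zebrafish larvae were imaged in 96-well plates. They were treated with 190 Tocris FDA-approved drugs at 10 µM (1 µl/ml DMSO) for 3 h before and 3 h during imaging at 28.5 °C, 48 larvae per drug. Automated image analysis gave % time moving and optomotor responses. Values are drug group mean minus DMSO vehicle mean (n=844), in percentage points, for 10 behaviours.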

| SMILES | optomotor response to red moving lines |
| --- | --- |
| CC(C)(C)NC(=O)[C@@H]1C[C@@H]2CCCC[C@@H]2CN1C[C@@H](O)[C@H](Cc1ccccc1)NC(=O)[C@H](CC(N)=O)NC(=O)c1ccc2ccccc2n1 [Saquinavir mesylate] | -16.6 |
| CC1CNc2c(cccc2S(=O)(=O)N[C@@H](CCCNC(=N)N)C(=O)N2CC[C@@H](C)C[C@@H]2C(=O)O)C1 (stereo not given in full) [Argatroban] | -3.42 |
| COc1cc(Nc2c(C#N)cnc3cc(OCCCN4CCN(C)CC4)c(OC)cc23)c(Cl)cc1Cl [Bosutinib] | 3.82 |
| NC(=O)OCC(COC(N)=O)c1ccccc1 [Felbamate] | -9.28 |
| C=CC(=O)N1CCC[C@@H](n2nc(-c3ccc(Oc4ccccc4)cc3)c3c(N)ncnc32)C1 [Ibrutinib] | -1.62 |
| CCOC(=O)[C@H](CCc1ccccc1)N[C@@H](C)C(=O)N1[C@H](C(=O)O)C[C@@H]2CCC[C@@H]21 [Ramipril] | -1.65 |
| CC1=Nc2ccc(Cl)cc2S(=O)(=O)N1 [Diazoxide] | 0.599 |
| CCOc1ccccc1OCCN[C@H](C)Cc1ccc(OC)c(S(N)(=O)=O)c1 [Tamsulosin hydrochloride] | -6.78 |
| Cc1cc(C2CCCCC2)n(O)c(=O)c1 [Ciclopirox] | -5.18 |
| O=C(O[C@@H]1C[C@@H]2C[C@H]3C[C@H](C1)N2CC3=O)c1c[nH]c2ccccc12 [Dolasetron mesylate] | -6.24 |
| CCOC(=O)C1=C(C)NC(C)=C(C(=O)OC)C1c1cccc(Cl)c1Cl (stereo not given) [Felodipine] | 4.89 |
| CC(=O)S[C@@H]1CC2=CC(=O)CC[C@]2(C)[C@H]2CC[C@@]3(C)[C@@H](CC[C@@]34CCC(=O)O4)[C@H]12 [Spironolactone] | 11.7 |
| Nc1ncn([C@@H]2O[C@H](CO)[C@@H](O)[C@H]2O)c(=O)n1 [5-Azacytidine] | 5.02 |
| CN(CCOc1ccc(NS(C)(=O)=O)cc1)CCc1ccc(NS(C)(=O)=O)cc1 [Dofetilide] | -14.2 |
| COc1cccc2c1C(=O)c1c(O)c3c(c(O)c1C2=O)C[C@@](O)(C(=O)CO)C[C@@H]3O[C@H]1C[C@H](N)[C@H](O)[C@H](C)O1 [Doxorubicin hydrochloride] | -1.73 |
| CC(C)(C(=O)c1cccnc1)c1cccnc1 [Metyrapone] | 4.83 |
| Cn1cnc([N+](=O)[O-])c1Sc1ncnc2[nH]cnc12 [Azathioprine] | 3.86 |
| Nc1cccc2c1CN(C1CCC(=O)NC1=O)C2=O (stereo not given) [Lenalidomide] | 6.24 |
| CC(C)(C#N)c1cc(Cn2cncn2)cc(C(C)(C)C#N)c1 [Anastrozole] | -3.51 |
| COCCCOc1cc(C[C@@H](C[C@H](N)[C@@H](O)C[C@H](C(=O)NCC(C)(C)C(N)=O)C(C)C)C(C)C)ccc1OC [Aliskiren hemifumarate] | 0.559 |

| SMILES | optomotor response to red moving lines |
| --- | --- |
| COc1cc2nc(N3CCN(C(=O)c4ccco4)CC3)nc(N)c2cc1OC [Prazosin hydrochloride] | -6.9 |
| CN(C)CCc1c[nH]c2ccc(Cn3cncn3)cc12 [Rizatriptan benzoate] | 14.6 |
| Nc1ccn([C@@H]2O[C@H](CO)[C@@H](O)C2(F)F)c(=O)n1 [Gemcitabine hydrochloride] | 12.3 |
| C[C@H]1O[C@H](O[C@H]2[C@H](O)[C@@H](O)[C@@H](O[C@H]3[C@H](O)[C@@H](O)C(O)O[C@@H]3CO)O[C@@H]2CO)[C@H](O)[C@@H](O)[C@@H]1N[C@H]1C=C(CO)[C@@H](O)[C@H](O)[C@H]1O (stereo not given in full) [Acarbose] | 6 |
| Clc1ccccc1C(c1ccccc1)(c1ccccc1)n1ccnc1 [Clotrimazole] | 26.3 |
| Cc1cccc(C)c1OCC(C)N (stereo not given) [Mexiletine hydrochloride] | 3.43 |
| CC[C@H](C)C(=O)O[C@H]1C[C@@H](C)C=C2C=C[C@H](C)[C@H](CC[C@@H]3C[C@@H](O)CC(=O)O3)[C@H]21 [Lovastatin] | -6.33 |
| Cc1ccsc1C(=CCCN1CCC[C@@H](C(=O)O)C1)c1sccc1C [Tiagabine hydrochloride] | 20.4 |
| OCCOCCN1CCN(C2=Nc3ccccc3Sc3ccccc32)CC1 [Quetiapine hemifumarate] | 6.92 |
| COc1cc(N)c(Cl)cc1C(=O)NC1CCN(CCCOc2ccc(F)cc2)CC1OC (stereo not given) [Cisapride] | -3.64 |
| CN(C)CC/C=C1/c2ccccc2COc2ccc(CC(=O)O)cc21 [Olopatadine hydrochloride] | 19 |
| O=C(O)CCCc1ccccc1 [Sodium 4-Phenylbutyrate] | 3.33 |
| O=C(O)c1cc(/N=N/c2ccc(S(=O)(=O)Nc3ccccn3)cc2)ccc1O [Sulfasalazine] | 2.01 |
| C[C@H](Cc1cc2c(c(C(N)=O)c1)N(CCCO)CC2)NCCOc1ccccc1OCC(F)(F)F [Silodosin] | 6.25 |
| CC(CCc1ccc(O)cc1)NCCc1ccc(O)c(O)c1 (stereo not given) [Dobutamine hydrochloride] | 5.06 |
| O=c1[nH]c(=O)n([C@H]2C[C@H](O)[C@@H](CO)O2)cc1C(F)(F)F [Trifluorothymidine] | 9.66 |
| CC(=O)Nc1ccc(O)cc1 [Acetaminophen] | -2.99 |
| CCCCCCCN(CC)CCCC(O)c1ccc(NS(C)(=O)=O)cc1 (stereo not given) [Ibutilide hemifumarate] | 10.1 |
| CCOC(=O)[C@H](CCc1ccccc1)N[C@H]1CCc2ccccc2N(CC(=O)O)C1=O [Benazepril hydrochloride] | 13 |
| Cc1ccc(NC(=O)c2ccc(CN3CCN(C)CC3)cc2)cc1Nc1nccc(-c2cccnc2)n1 [Imatinib mesylate] | -3.1 |
